In PubChem BioAssay one finds inhibition data, which are given here for 35 compounds.

Values without a mark were called inactive. The source made the active and inactive calls. Rule as the data show it, unless noted: active = inhibition above about 36%; inactive = the rest.

The test system of assay [1] is transactivating tegument protein VP16 (Human herpesvirus 1). As to the kind of experiment: compounds suppressing VP16-driven luciferase signal – cell-based, luminescence, single concentration, counter-screen for SRC2 inhibitor project (AID 652007). The following applies: cell-based VP16 transactivation luciferase reporter, at 8.9 µM, hits give high values.
Assay [2] concerns the target Nuclear receptor coactivator 2 (Homo sapiens) (UniProt Q15596). As to the kind of experiment: inhibition of GAL4-SRC2 driven luciferase expression – cell-based, luminescence, HEK293, triplicate, confirmation (AID 652008;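 active = mean inhibition above 46.5%, the solvent-only control mean plus 3 SD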;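 also: 0% = DMSO-treated cells and 100% = Gossypol at 36 µM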). As to conditions: HEK293 GAL4-SRC2 luciferase reporter, at 8.9 µM, hits give high values. (In a reporter assay the amount or activity of a reporter protein is the signal.)

Sequence of Nuclear receptor coactivator 2 (Homo sapiens) (Q15596 whole entry, looked up, the tested form may be a part): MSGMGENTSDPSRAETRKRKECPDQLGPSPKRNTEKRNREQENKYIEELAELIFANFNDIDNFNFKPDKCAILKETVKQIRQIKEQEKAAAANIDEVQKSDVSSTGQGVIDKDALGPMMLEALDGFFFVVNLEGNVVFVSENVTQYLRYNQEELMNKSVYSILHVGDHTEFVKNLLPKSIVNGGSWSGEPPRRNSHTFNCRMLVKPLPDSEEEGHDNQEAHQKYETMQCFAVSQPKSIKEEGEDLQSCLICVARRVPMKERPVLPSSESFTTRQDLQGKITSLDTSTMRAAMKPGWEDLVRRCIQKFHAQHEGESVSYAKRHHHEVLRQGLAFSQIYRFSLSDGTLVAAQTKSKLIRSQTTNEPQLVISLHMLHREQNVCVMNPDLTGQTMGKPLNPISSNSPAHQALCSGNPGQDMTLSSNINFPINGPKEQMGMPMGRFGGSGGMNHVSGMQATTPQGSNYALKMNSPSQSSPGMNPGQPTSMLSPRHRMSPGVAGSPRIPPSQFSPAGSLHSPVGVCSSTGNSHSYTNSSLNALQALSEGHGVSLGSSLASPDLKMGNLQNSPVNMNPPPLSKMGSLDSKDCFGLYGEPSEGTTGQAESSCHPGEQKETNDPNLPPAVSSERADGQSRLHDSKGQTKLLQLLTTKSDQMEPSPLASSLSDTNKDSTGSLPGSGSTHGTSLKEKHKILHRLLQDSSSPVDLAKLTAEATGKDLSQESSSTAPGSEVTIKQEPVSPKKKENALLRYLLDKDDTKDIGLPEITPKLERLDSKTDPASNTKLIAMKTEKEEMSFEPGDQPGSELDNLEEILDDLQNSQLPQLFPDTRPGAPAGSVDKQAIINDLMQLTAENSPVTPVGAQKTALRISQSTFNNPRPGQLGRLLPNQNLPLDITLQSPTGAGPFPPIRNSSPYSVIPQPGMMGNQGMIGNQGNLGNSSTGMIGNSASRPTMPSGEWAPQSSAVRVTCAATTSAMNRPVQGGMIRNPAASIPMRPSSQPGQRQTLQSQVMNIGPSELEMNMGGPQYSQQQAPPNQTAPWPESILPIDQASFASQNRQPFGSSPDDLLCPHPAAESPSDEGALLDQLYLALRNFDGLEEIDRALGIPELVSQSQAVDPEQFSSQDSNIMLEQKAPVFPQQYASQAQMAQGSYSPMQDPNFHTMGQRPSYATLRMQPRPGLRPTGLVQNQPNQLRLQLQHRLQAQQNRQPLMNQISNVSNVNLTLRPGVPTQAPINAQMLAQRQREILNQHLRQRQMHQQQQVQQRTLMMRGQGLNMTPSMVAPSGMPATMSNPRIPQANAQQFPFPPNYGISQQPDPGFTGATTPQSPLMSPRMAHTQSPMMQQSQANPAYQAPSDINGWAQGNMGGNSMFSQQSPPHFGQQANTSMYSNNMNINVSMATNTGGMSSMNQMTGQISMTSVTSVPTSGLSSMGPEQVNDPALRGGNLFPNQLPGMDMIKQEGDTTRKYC

Turning to `COc1cc(OC)c(CN2CCc3c([nH]c4ccccc34)C2)cc1Br`, the values for the inhibition in assay [1] and in assay [2] were -7.11% and -4.79%, respectively.
For `O=[N+]([O-])c1cccc(NC(=S)Nc2nc(-c3ccc(Cl)cc3Cl)cs2)c1` the same measures were -15.8% and 9.75%.
On to `NCCN1C(=O)S/C(=C\c2ccc3c(c2)OCO3)C1=O`, for which the inhibition was 44% (active) in assay [1] and 56.6% (active) in assay [2].
For the compound `O=C(COC(=O)c1ccc(Br)o1)NCC(=O)Nc1ccc(F)cc1`, the results for the inhibition in assay [1] and in assay [2] were -21% and -15.8%, respectively.
With `COc1ccc(C(C(=O)NC2CCCC2)n2c(CSCCOc3ccccc3)nc3ccccc32)cc1` (stereo not given), the inhibition in assay [1] was 43.5% (active); in assay [2], 76.4% (active).
Turning to `Cc1ccc(C(=O)NCc2cccc(C(F)(F)F)c2)cc1S(=O)(=O)N1CCCCC1`, the inhibition in assay [1] was -7.82%; in assay [2], -8.4%.
On to `O=[N+]([O-])c1cc(C(F)(F)F)ccc1NCCCCNS(=O)(=O)c1ccc(Cl)cc1`, for which the inhibition was 3.03% in assay [1] and 43.3% in assay [2].
For `CC(=O)c1ccc(OC2(C)CCN(Cc3ccc(OC(F)(F)F)cc3)C2)cc1` (stereo not given) the same measures were -12.4% and -13.5%.
For `CCOC(=O)C1CCCCN1C(=O)CCc1c(C)nc2cc(-c3ccccc3)nn2c1C` (stereo not given) the same measures were -0.8% and 70.2% (active).
Take `COC(=O)c1cc(C(=O)OC)cc(S(=O)(=O)Nc2ccc(Cl)c(N)c2)c1`: the inhibition is -6.46% in assay [1] and -14.7% in assay [2].
With `COc1ccc(NC(=O)C2(C)Cc3c(-c4cccc(C(F)(F)F)c4)ccnc3O2)cn1` (stereo not given), the figures for the inhibition in assay [1] and in assay [2] were -0.87% and -0.12%, respectively.
For `FC(F)(F)c1cnc(NNC(=S)Nc2ccccc2)c(Cl)c1` the same measures were 10.3% and 14%.
As for `CC1=CC(C)(C)N(S(=O)(=O)c2ccc(C)cc2)c2ccc(C)cc21`, the figures for the inhibition in assay [1] and in assay [2] were 0.6% and -5.7%, respectively.
In the case of `CC(=NNc1ccc2ccccc2n1)c1ccccn1`, the inhibition in assay [1] was 83.8% (active); in assay [2] it was 89.3% (active).
For `O=C(NCC1COc2ccccc2O1)c1cccc(S(=O)(=O)N2CCN(c3ccccc3)CC2)c1` (stereo not given) the same measures were -4.6% and 5.11%.
On to `COc1ccccc1NS(=O)(=O)c1ccc(C)c(C(=O)NC2CCN(Cc3ccccc3)CC2)c1`, for which the figures for the inhibition in assay [1] and in assay [2] were 17.2% and 36.4%, respectively.
For the compound `Cc1ccc(-c2noc(CCCC(=O)NC3CCCC3)n2)cc1`, the values for the inhibition in assay [1] and in assay [2] were 20.1% and 42.4%, respectively.
In the case of `C=CS(=O)(=O)N(Cc1ccc(C)cc1)[C@@H](CO)C(=O)OC`, the inhibition is 17.1% in assay [1] and 63.8% (active) in assay [2].
Turning to `S=C(NCc1ccc(Cl)cc1)NC1CCN(Cc2ccccc2)CC1`, the inhibition was -17.5% in assay [1] and 19.2% in assay [2].
For `CC(C)(C)c1ccc(/C=C/C(=O)NCCCN2CCOCC2)cc1` the same measures were -13.2% and 4.98%.
For `O=C(Nc1nnc(SCCN2CCOCC2)s1)C1CC(=O)N(c2ccccc2)C1` (stereo not given) the same measures were 1.56% and -15.8%.
With `Cc1ccc(-c2nc(-c3ccccn3)no2)cc1Cl`, the values for the inhibition in assay [1] and in assay [2] were 11.8% and 34%, respectively.
Regarding `O=S(=O)(c1cc(C(F)(F)F)ccc1Cl)N1CCN(c2ncnc3ccccc23)CC1`, the inhibition in assay [1] is 17.2%; in assay [2] it was 18.7%.
For `CC(C)(C)NS(=O)(=O)c1ccc(Oc2ncc(C(F)(F)F)cc2Cl)cc1` the same measures were -20% and 14.2%.
In the case of `CC(C)(C)c1ccc(NC(=O)COc2ccc(-n3ccnc3)cc2)cc1`, the inhibition in assay [1] is 10.3%; in assay [2], 61.8% (active).
Consider `COc1cc(/C=C2\CC/C(=C\c3cc(OC)c(O)c(OC)c3)C2=O)cc(OC)c1O`, for which the inhibition in assay [1] was -70.7%; in assay [2], -13%.
For `CCOc1ccccc1N1CCN(C(=O)c2cc(-c3cc(OC)ccc3OC)nc3ccccc23)CC1` the same measures were -6.34% and 14.4%.
For `O=C(Nc1cccc(-c2cccc(Cl)c2)c1)C1CCN(Cc2ccccn2)CC1` the same measures were -2.92% and 17.7%.
For `CCOc1ccc(NS(=O)(=O)c2ccc(C(=O)NC3CCN(Cc4ccccc4)CC3)cc2)cc1` the same measures were -3.23% and 8.19%.
As for `CCCCC(=O)NC(c1ccccc1OC)c1ccc2cccnc2c1O` (stereo not given), the inhibition in assay [1] is -16.1%; in assay [2] it was 28.1%.
Take `CC(Oc1ccc(Cl)cc1Cl)C(=O)NCCCn1ccnc1` (stereo not given): the values for the inhibition in assay [1] and in assay [2] were -8.12% and -15.5%, respectively.
Regarding `CN(Cc1cc(Cl)cc(Cl)c1)CC(C(=O)c1ccccc1)c1ccccc1` (stereo not given), the values for the inhibition in assay [1] and in assay [2] were 25% and 47.9% (active), respectively.
For `Cc1cccc(C(=O)N2CCC(Cc3ccccc3)CC2)c1[N+](=O)[O-]` the same measures were 14.4% and 38.3%.
For the compound `CCOC(=O)c1c(NC(=O)C2=COCCO2)sc2c1CCN(C(=O)OC)C2`, the inhibition in assay [1] is 3.45%; in assay [2], 8.72%.
For `OC[C@@H]1CN(Cc2ccc(-c3ccccc3)cc2)C[C@H](n2cnc3c(NCc4ccc(F)cc4)ncnc32)O1` the same measures were 20.8% and 22.9%.

As usually defined, the inhibition is the drop in the measured response relative to a control, in per cent.
